From PubChem BioAssay (EPA / NIEHS)
Calls of active or inactive are those of the source. Rule for the calls: active = hit-call score of the fitted dose curve at least 0.9, where 1 is the maximum; inactive = score below 0.9.

read-out: Matrix Metallopeptidase 9 (MMP9), MMP9 (gene 4318); test: BSK_KF3CT_MMP9: BioMAP Diversity Plus: KF3CT Assay for Matrix Metallopeptidase 9 (MMP9) Biomarker Activity (AID 2283074); details: primary human keratinocytes with fibroblasts; actives raise or lower the signal
Procedure: BSK_KF3CT is a cell-based, multiplexed-readout assay that uses keratinocytes and foreskin fibroblasts, a human skin primary cell co-culture, with measurements taken at 24 hours after chemical dosing in a 96-well plate.BSK_KF3CT_MMP9 is an assay component measured in the BSK_KF3CT assay. It measures MMP-9 antibody related to regulation of gene expression using ELISA technology.Data from the assay component BSK_KF3CT_MMP9 was analyzed into 1 assay endpoint. This assay endpoint, BSK_KF3CT_MMP9, was analyzed with bidirectional fitting relative to DMSO as the negative control and baseline of activity. Using a type of binding reporter, gain or loss-of-signal activity can be used to understand changes in the signaling as they relate to the gene MMP9. Furthermore, this assay endpoint can be referred to as a primary readout, because this assay has produced multiple assay endpoints where this one serves a signaling function. To generalize the intended target to other relatable targets, this assay endpoint is annotated to the protease intended target family, where the subfamily is matrix metalloproteinase.
The levels of cell surface (or secreted, indicated by the prefix "s") biomarker endpoints were measured by ELISA. Overt cytotoxicity to cells in confluent adherent cultures (all systems other than the BT system) was assessed by measuring total protein levels using sulforhodamine B (SRB) staining in parallel cultures at the time of biomarker measurements, indicated as SRB endpoints. For proliferation assays for adherent cell types, individual cell types are cultured at sub-confluence and relative cell numbers quantified by SRB staining at time points optimized for each system (48 h: 3C and CASM3C systems; 72 h: BT and HDF3CGF systems; 96 h: SAg system). SRB was performed by staining cells with 0.1% SRB after fixation with 10% TCA and reading wells at 560 nm.Viability and proliferation of PBMC (T cells) was quantified by Alamar Blue reduction for the SAg and BT systems. For PBMC viability (referred to as PBMC Cytotoxicity within the assay endpoint names), cells were plated (75,000/well in a 96-well plate) and then chemical samples added for 1 h before addition of activators, SEB and TSST-1 (20 ng/mL final concentration each). Cells were incubated for 90 h. Then, Alamar Blue (20 uL/well) (Invitrogen, Cat DAL1100) was added for 6 h, and the plates were read with a fluorescence microplate reader at 546/580 nm (excitation/emission). For PBMC proliferation, cells were plated and activated as above but incubated for only 16 h prior to addition of Alamar Blue. Plates were read after 6 h.

Structure (SMILES)	outcome	AC50
CCOP(=S)(OCC)SCS(=O)(=O)C(C)(C)C	inactive	–
Cc1c([N+](=O)[O-])c(C)c([N+](=O)[O-])c(C(C)(C)C)c1[N+](=O)[O-]	–	31.1 µM (active)
c1ccc2sc(SNC3CCCCC3)nc2c1	inactive	–
CCOP(=O)(OCC)OC(=CCl)c1ccc(Cl)cc1Cl	–	31.9 µM (active)
Oc1c(Cl)cc(Cl)cc1Cl	inactive	–
CCCCCCCCCCCCN(C)C	inactive	–
O=C(CCl)NCO	inactive	–
Cc1cc(C)cc(C)c1	inactive	–
CCOC(=O)CC(=O)CCl	inactive	–
[Cl][Sn]([c]1ccccc1)([c]1ccccc1)[c]1ccccc1	–	0.0692 µM (active)
O=[N+]([O-])c1cccc2ccccc12	inactive	–
CC1(C)[C@H](C(=O)O[C@H](C#N)c2cccc(Oc3ccccc3)c2)[C@@H]1/C=C(\Cl)C(F)(F)F	–	0.357 µM (active)
C=CC(Cl)CCl (stereo not given)	inactive	–
OCCN(CCO)CCO	inactive	–
OC(Cc1ccccc1Cl)(Cn1cncn1)C1(Cl)CC1 (stereo not given)	inactive	–
OCCCCO	inactive	–
c1ccc(-c2cccc(-c3ccccc3)c2)cc1	–	8.97 µM (active)
CCCCN(CCCC)C(=S)[S-].CCCCN(CCCC)C(=S)[S-].[Ni+2]	inactive	–
Oc1cccc(-c2ccccc2)c1	–	31.5 µM (active)
O=C(O)C1(c2ccc3c(c2)OC[C@H](Cc2ccc(-c4ccccc4)cc2)[C@H]3O)CCCC1	–	12.9 µM (active)

Structure (SMILES)	outcome	AC50
Nc1c(Oc2ccccc2)cc(O)c2c1C(=O)c1ccccc1C2=O	inactive	–
C[C@]12CC[C@@H](O)C[C@@H]1CC[C@@H]1[C@@H]2CC[C@]2(C)C(=O)CC[C@@H]12	inactive	–
CC(C)(C)c1cc([N+](=O)[O-])cc(C(C)(C)C)c1O	–	11.3 µM (active)
CCC(C)(C#N)N=NC(C)(C#N)CC (stereo not given)	inactive	–
COCC(=O)N(c1c(C)cccc1C)[C@H](C)C(=O)OC	inactive	–
N#Cc1cccnc1	inactive	–
NC(=O)CCl	inactive	–
Cc1cc(Cl)ccc1N	inactive	–
CC(C)(COCC1CO1)COCC1CO1 (stereo not given)	inactive	–
Oc1c(Br)cc(Br)cc1Br	–	28.2 µM (active)
CCOC(=O)CCN(SN(C)C(=O)Oc1cccc2c1OC(C)(C)C2)C(C)C	inactive	–
CCOC(=O)C(SP(=S)(OC)OC)c1ccccc1 (stereo not given)	inactive	–
OC(Cc1ccccc1Cl)(Cn1[nH]cnc1=S)C1(Cl)CC1 (stereo not given)	inactive	–
O=C1C=CC(=O)c2ccccc21	–	5.16 µM (active)
Cc1cccc(OP(=O)(Oc2cccc(C)c2)Oc2cccc(C)c2)c1	–	20.3 µM (active)
O=C(O)COc1cc(Cl)c(Cl)cc1Cl	inactive	–
CN(C)C(=S)S	inactive	–
CC(C)=CC1C(C(=O)OCc2cccc(Oc3ccccc3)c2)C1(C)C (stereo not given)	inactive	–
O=S(=O)(c1ccc(Cl)cc1)c1cc(Cl)c(Cl)cc1Cl	–	0.58 µM (active)
CCCCOC(=O)COC(=O)c1ccccc1C(=O)OCCCC	inactive	–
